These results are taken from PubChem BioAssay (Tox21).

For assay [1], the target named is Progesterone receptor (Homo sapiens) (UniProt P06401). Put plainly: qHTS assay to identify small molecule agonists of the progesterone receptor (PR) signaling pathway (AID 1346784; calls by dose curve; note: nearly all actives have a fitted effect of over 30% in size). The method, boiled down: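 Agonist mode, quantitative HTS format in a HEK 293T line expressing a UAS-controlled beta-lactamase reporter; 16 hr compound exposure at 37C in 2% charcoal-stripped FBS, then LiveBLAzer B/G FRET fluorescence.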
Chain of Progesterone receptor (Homo sapiens) (P06401 whole entry, looked up): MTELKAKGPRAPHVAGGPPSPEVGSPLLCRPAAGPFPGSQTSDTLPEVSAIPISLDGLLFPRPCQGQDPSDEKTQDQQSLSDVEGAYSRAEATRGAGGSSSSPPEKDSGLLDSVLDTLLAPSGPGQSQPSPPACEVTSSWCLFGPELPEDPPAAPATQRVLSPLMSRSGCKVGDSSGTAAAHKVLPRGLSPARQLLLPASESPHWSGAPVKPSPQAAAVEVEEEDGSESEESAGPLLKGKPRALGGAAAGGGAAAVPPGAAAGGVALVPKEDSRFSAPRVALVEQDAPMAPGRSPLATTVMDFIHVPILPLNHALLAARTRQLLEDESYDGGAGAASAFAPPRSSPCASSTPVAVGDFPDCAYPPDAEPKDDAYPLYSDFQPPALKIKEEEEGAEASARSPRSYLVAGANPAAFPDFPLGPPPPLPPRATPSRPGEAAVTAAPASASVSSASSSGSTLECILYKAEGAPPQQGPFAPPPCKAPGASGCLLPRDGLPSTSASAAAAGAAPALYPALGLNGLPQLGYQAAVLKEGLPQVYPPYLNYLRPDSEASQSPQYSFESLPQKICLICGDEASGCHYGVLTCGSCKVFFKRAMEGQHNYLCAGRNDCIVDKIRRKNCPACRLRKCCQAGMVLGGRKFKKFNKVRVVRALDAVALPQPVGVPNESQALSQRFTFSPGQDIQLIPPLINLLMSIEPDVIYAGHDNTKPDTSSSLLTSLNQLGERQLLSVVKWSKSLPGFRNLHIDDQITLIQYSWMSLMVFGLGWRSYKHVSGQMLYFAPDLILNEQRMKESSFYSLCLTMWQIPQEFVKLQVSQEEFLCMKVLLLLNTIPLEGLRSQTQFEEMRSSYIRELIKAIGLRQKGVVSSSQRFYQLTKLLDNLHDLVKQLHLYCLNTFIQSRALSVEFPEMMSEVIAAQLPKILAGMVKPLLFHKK

Assay [2] shares this target. The assay is described as follows: qHTS assay to identify small molecule antagonists of the progesterone receptor (PR) signaling pathway (AID 1346795; active = well fitted inhibition curve with a large enough effect in the signal ratio in the repeat runs, not every such curve was filed as active; the % refers to the signal ratio). The method, boiled down:
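HEK293T PR-UAS-bla reporter cells in charcoal-stripped serum (2%) received compound after a 6 hr settling period, followed by R5020 agonist at 1 nM final; 16 hr incubation preceded the FRET substrate step and fluorescence measurement.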

Assay [3] in a line: qHTS assay to identify small molecule antagonists of the progesterone receptor (PR) signaling pathway - cell viability counter screen (AID 1346798). Note: nearly all actives have a fitted effect of over 50% in size. Note: potency is the fitted concentration of half-maximal effect. In outline:
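Same-well multiplex: after 16 hr at 37C with compound and R5020 stimulation, HEK293T cells carrying a UAS-bla reporter received LiveBLAzer substrate (2 hr RT), then CellTiter-Glo (30 min RT) for luminescent viability.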

A short description of assay [4]: qHTS assay to identify small molecule agonists of the progesterone receptor (PR) signaling pathway - cell viability counter screen (AID 1346799; calls by dose curve; note: nearly all actives have a fitted effect of over 45% in size; note: potency is the fitted concentration of half-maximal effect). In outline:
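Counter screen for cytotoxicity: compound-treated PR-UAS-bla HEK293T cells (16 hr, 37C, 5% CO2) were assayed with CellTiter-Glo, luminescence measured after 30 min at room temperature.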

Assay [5] can be described thus: qHTS assay to identify small molecule antagonists of the TGF-beta/Smad signaling pathway - cell viability counter screen (AID 1346824). Note: nearly all actives have a fitted effect of over 50% in size. Note: potency is the fitted concentration of half-maximal effect. The method, boiled down:
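Cytotoxicity counter-screen run in the same wells as the beta-lactamase Smad reporter read: CellTiter-Glo luminescence after 30 min at room temperature. HEK 293T SBE-bla cells had 5 hr compound exposure at 37 C with TGF-beta1 (0.25 ng/mL stock).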

The nature of assay [6]: qHTS assay to identify small molecule agonists of the TGF-beta/Smad signaling pathway - cell viability counter screen (AID 1346829). Note: nearly all actives have a fitted effect of over 45% in size. Note: potency is the fitted concentration of half-maximal effect. In outline: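 HEK 293T SBE-bla line, 5 hr compound exposure at 37 C, multiplexed CellTiter-Glo viability read by luminescence.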
Assay [7] is described as follows: qHTS assay to identify small molecule agonists of the TGF-beta/Smad signaling pathway (AID 1346859; active = well fitted activation curve with a large enough effect in the signal ratio in the repeat runs, not every such curve was filed as active; the % refers to the signal ratio; note: series mostly up to about 77 µM). The method, boiled down: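 Smad-responsive beta-lactamase reporter cells (HEK 293T) received compounds from DMSO stocks after overnight attachment, were incubated 5 hr, then treated 2 hr with FRET substrate before dual-emission fluorescence measurement (405 nm excitation).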

Assay [8] is described as follows: Human pregnane X receptor (PXR) small molecule agonists, qHTS cell viability counter screen (AID 1346977). Note: nearly all actives have a fitted effect of over 50% in size. In outline:
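Measures live-cell protease fluorescence (CellTiter-Fluor) in PXR-Luc HepG2 cells treated 24hr with compounds at 37C. Cells had 5hr to attach before pin transfer of DMSO solutions.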

The nature of assay [9]: Caspase-3/7 induction in HepG2 cells by small molecules, qHTS assay (AID 1346978). Note: nearly all actives have a fitted effect of over 15% in size. Note: potency is the fitted concentration of half-maximal effect. The method, boiled down: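 Caspase-3/7 induction was measured by Caspase-Glo 3/7 luminescence (30 min, room temperature) after a 17 hr compound exposure of wild-type HepG2 cells seeded at 2,000 per well and pre-incubated 5 hr.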
Assay [10] in a line: Caspase-3/7 induction in CHO-K1 cells by small molecules, qHTS cell viability counter screen (AID 1346979). Note: nearly all actives have a fitted effect of over 35% in size. The method, boiled down:
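In the same wells as the caspase read, viability of compound-treated wild-type CHO-K1 cells was assessed using CellTiter-Fluor, added after 16hr at 37C and measured by fluorescence following 1hr further incubation.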

Assay [11] in a line: Caspase-3/7 induction in CHO-K1 cells by small molecules, qHTS assay (AID 1346980). Note: nearly all actives have a fitted effect of over 15% in size. In outline:
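Luminescent Caspase-Glo 3/7 read (30min, room temperature) quantified apoptosis induction. Cells were wild-type CHO-K1, treated with compound for 17hr at 37 C and 5% CO2.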

Assay [12] is described as follows: Caspase-3/7 induction in HepG2 cells by small molecules, qHTS cell viability counter screen (AID 1346981). Note: nearly all actives have a fitted effect of over 30% in size. Note: potency is the fitted concentration of half-maximal effect. The method, boiled down:
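Steps: seed 2,000 HepG2 cells per well; incubate 5 hr at 37 C; pin-add compounds in DMSO; incubate 16 hr; add CellTiter-Fluor; after 1 hr at 37 C and 5% CO2, read fluorescence.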

Assay [13] concerns the target Cytochrome P450 2D6 (Homo sapiens) (UniProt P10635). The assay is described as follows: Cytochrome P450 Family 2 Subfamily D Member 6 (CYP2D6) small molecule antagonists: luciferase reporter qHTS assay (AID 1671196). Note: nearly all actives have a fitted effect of over 50% in size. Note: potency is the fitted concentration of half-maximal effect. In outline: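 P450-Glo format: CYP2D6 converts a proluciferin substrate to luciferin in an NADPH-driven reaction lasting 1 h at room temperature. Light output, proportional to CYP2D6 activity, reflects interference by test chemicals.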

In assay [14] the target is Cytochrome P450 2C19 (Homo sapiens) (UniProt P33261). The assay is described as follows: Cytochrome P450 Family 2 Subfamily C Member 19 (CYP2C19) small molecule antagonists: luciferase reporter qHTS assay (AID 1671197). Note: nearly all actives have a fitted effect of over 65% in size. Note: potency is the fitted concentration of half-maximal effect. In outline: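 First, compounds are pinned into enzyme-substrate mix and held 10 min at room temperature. Second, NADPH regeneration solution is added and plates incubate 1 h at 37C. Third, detection reagent is added and luminescence read after 20 min.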
Chain of Cytochrome P450 2C19 (Homo sapiens) (P33261 whole entry, looked up): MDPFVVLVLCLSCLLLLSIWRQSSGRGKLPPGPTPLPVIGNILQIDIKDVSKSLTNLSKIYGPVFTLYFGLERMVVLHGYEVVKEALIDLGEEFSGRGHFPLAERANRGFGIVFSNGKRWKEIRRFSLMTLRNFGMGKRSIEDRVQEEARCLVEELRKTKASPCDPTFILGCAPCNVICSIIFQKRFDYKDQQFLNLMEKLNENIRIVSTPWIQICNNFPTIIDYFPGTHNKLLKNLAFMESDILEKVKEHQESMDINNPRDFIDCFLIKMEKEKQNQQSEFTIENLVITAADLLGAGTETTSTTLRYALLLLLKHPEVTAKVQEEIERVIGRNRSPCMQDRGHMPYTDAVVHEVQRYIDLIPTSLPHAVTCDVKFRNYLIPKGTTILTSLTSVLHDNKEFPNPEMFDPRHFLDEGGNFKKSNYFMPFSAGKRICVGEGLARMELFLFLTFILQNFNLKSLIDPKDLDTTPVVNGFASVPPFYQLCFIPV

The target in assay [15] is Nuclear receptor subfamily 1 group I member 2 (Rattus norvegicus) (UniProt Q9R1A7). The assay is described as follows: Rat pregnane X receptor (rPXR) activation by small molecules, qHTS assay (AID 1346983). Note: nearly all actives have a fitted effect of over 20% in size. The following applies: rPXR luciferase reporter cells, One-Glo luminescence, 24 h; max activation: stronger effect = higher value. The method, boiled down:
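Luminescent readout (One-Glo luciferase, 30 min room temperature) followed 24 hr compound treatment at 37 C of rPXR cells plated 2,000 per well and preincubated 5hr; qHTS format with compounds delivered in DMSO.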

In assay [16] the target is Nuclear receptor subfamily 1 group I member 2 (Homo sapiens) (UniProt O75469). The assay is described as follows: Human pregnane X receptor (PXR) activation by small molecules, qHTS assay (AID 1346985). Note: nearly all actives have a fitted effect of over 40% in size. The method, boiled down:
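DPX-2 cells (HepG2 co-transfected with a PXR response element and a CYP3A4-promoter luciferase construct) were seeded at 2,000 per well, rested 5 hr at 37C, then exposed to DMSO-dissolved compounds for 24 hr. Activation was read as luciferase luminescence.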

For assay [17], the target named is Thyrotropin-releasing hormone receptor (Homo sapiens) (UniProt P34981). The assay is described as follows: qHTS assay to identify small molecule antagonists of the thyrotropin-releasing hormone receptor (TRHR) signaling pathway (AID 1346877; active = well fitted inhibition curve with a large enough effect in the repeat runs, not every such curve was filed as active; note: series mostly up to about 51 µM). The method, boiled down:
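Cells (TRHR-HEK293) are plated and kept 18 h at 37 °C/5% CO2. A calcium-sensitive dye is added for 2 h, compound follows for 5 min at room temperature, and TRH is then given at 1 nM final.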

The target is the same in assay [18]. The assay is described as follows: qHTS assay to identify small molecule agonists of the thyrotropin-releasing hormone receptor (TRHR) signaling pathway (AID 1346891; calls by dose curve;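 note: HEK293 cells expressing TRHR with calcium dye readout; series mostly up to about 58 µM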). In outline: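 Agonist-mode calcium mobilisation screen: TRHR-transfected HEK293 cells cultured overnight (18 h), dye-loaded for 2 h at 37 °C, exposed to compounds, and monitored by fluorescence for 3 min.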

Assay [19] addresses Nuclear receptor subfamily 1 group I member 2 (Homo sapiens) (UniProt O75469). Put plainly: Human pregnane X receptor (PXR) small molecule agonists, qHTS assay (AID 1346982). Note: nearly all actives have a fitted effect of over 35% in size. In outline:
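Agonist mode qHTS: PXR-Luc HepG2 cells plated 5 hr before DMSO-dissolved compounds were pinned in, cultured 24 hr at 37 C, 5% CO2; ONE-Glo luminescence readout.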

Assay [20] has the same target. The assay is described as follows: CYP3A4 induction through human pregnane X receptor (PXR) by small molecules, qHTS assay (AID 1346984). Note: nearly all actives have a fitted effect of over 40% in size. The method, boiled down:
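Steps: seed DPX-2 cells, 5 hr at 37C; pin-transfer compounds; 24 hr at 37C; add Luciferin-IPA (3uM final), 3 hr at 37C; add One-Glo, 30 min RT; read luminescence.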

Several values for one entry are separate records, joined by “and”; a condition that tells them apart may be missing. Equal entries are not always repeated. Records with an inconclusive call do not appear. Where a structure was tested more than once in an assay, its records may differ in their call. Activity calls are given as the source filed them. Unless noted, calls come from the whole dose curve; as a rule, active = well fitted curve in the direction sought with a large enough effect in the repeat runs; inconclusive = weak or mixed curves; inactive = no such curve, though single readings can be large; an effect the other way counts as inactive or inconclusive.
% is set by controls: 0 for no effect and ±100 for the full control effect.

Chain of Nuclear receptor subfamily 1 group I member 2 (Homo sapiens) (O75469 whole entry, looked up): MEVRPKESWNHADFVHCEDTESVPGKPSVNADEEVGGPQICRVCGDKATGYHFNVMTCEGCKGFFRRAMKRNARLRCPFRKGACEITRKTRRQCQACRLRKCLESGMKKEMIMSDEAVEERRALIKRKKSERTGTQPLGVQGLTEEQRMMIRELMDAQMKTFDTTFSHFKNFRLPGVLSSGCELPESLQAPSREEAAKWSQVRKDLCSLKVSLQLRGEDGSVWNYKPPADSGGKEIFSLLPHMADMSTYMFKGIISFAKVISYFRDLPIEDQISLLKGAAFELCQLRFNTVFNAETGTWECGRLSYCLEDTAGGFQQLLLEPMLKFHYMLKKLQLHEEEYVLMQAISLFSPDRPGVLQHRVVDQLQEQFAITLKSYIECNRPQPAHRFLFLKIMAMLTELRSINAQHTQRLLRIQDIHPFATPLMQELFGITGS
Chain of Cytochrome P450 2D6 (Homo sapiens) (P10635 whole entry, looked up): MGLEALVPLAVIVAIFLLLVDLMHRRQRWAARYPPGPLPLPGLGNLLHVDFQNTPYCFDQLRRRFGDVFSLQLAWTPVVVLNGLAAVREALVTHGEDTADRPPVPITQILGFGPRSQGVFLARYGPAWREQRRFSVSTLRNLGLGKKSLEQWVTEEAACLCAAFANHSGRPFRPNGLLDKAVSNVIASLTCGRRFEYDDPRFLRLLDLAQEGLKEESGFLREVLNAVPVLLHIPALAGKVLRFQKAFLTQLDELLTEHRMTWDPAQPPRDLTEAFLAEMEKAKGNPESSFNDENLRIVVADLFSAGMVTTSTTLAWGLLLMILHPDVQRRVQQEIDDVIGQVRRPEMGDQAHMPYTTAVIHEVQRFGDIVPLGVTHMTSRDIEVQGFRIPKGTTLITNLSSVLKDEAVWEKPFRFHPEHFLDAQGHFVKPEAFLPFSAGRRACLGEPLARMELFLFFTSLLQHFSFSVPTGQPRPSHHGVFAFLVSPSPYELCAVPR
Chain of Thyrotropin-releasing hormone receptor (Homo sapiens) (P34981 whole entry, looked up): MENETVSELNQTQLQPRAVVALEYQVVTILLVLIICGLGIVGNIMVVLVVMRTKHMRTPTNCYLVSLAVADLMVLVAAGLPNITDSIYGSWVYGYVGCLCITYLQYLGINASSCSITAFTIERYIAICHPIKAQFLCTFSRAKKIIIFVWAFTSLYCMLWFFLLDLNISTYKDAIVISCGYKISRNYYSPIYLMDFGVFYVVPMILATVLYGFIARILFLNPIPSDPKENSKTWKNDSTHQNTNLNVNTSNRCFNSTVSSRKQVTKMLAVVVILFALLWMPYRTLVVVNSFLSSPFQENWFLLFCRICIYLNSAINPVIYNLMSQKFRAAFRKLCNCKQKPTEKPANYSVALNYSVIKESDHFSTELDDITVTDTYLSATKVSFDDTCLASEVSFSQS
Chain of Nuclear receptor subfamily 1 group I member 2 (Rattus norvegicus) (Q9R1A7 whole entry, looked up): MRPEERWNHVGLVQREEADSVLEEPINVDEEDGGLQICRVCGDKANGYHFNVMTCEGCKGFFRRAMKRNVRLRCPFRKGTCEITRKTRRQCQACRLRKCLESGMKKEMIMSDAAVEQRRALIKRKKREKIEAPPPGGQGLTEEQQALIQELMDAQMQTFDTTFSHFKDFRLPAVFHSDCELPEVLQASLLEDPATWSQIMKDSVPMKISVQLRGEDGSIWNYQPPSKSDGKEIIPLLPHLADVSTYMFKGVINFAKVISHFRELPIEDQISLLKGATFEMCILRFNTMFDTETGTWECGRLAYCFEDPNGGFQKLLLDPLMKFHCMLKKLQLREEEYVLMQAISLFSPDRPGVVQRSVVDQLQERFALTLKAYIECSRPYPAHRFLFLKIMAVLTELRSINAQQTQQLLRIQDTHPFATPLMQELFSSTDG

As for `C=C(C)C(=O)OCC(C)O` (centres undefined), the Potency entry in assay [1], in assay [2], in assay [3], in [4], in [5] and in [6] was “inactive” in each case. Also, the Potency entry in assay [8], in assay [9], in [10], in [11], in assay [12] and in [13] was “inactive” each time. For the same compound, the Potency result in [14] was “inactive”. Further, the outcome in assay [7] was inactive.

Regarding `CN1[C@@H]2CC(OC(=O)[C@H](CO)c3ccccc3)C[C@H]1[C@@H]1O[C@@H]12` (some centres undefined), the Potency result in [1], in assay [2], in assay [3], in [4], in [5] and in assay [6] was “inactive” each time. Further, the Potency result in assay [8], in assay [10], in assay [11] and in [12] was “inactive” throughout. For the same compound, the compound was classed as inactive in assay [7] and in assay [16]. The max activation in assay [15] was 6.06% (inactive) and -0.026% (inactive).

For the compound `OC[C@H]1O[C@H](O[C@]2(CCl)O[C@H](CCl)[C@@H](O)[C@@H]2O)[C@H](O)[C@@H](O)[C@H]1Cl`, the Potency result in assay [1], in assay [2], in [3], in assay [4], in [5] and in [6] was “inactive” throughout. Further, the Potency entry in [17], in [18], in assay [8], in assay [9], in assay [11] and in [12] was “inactive” throughout. Besides, the Potency entry in [19], in [13] and in assay [14] was “inactive” throughout. Also, in assay [7], the compound was classed as inactive.

In the case of `F[B-](F)(F)F`, the Potency entry in [1], in assay [2], in assay [3], in assay [4], in assay [5] and in assay [6] was “inactive” each time. In addition, the Potency result in assay [17], in [18], in assay [8], in assay [9], in assay [11] and in assay [12] was “inactive” throughout. In [13], the Potency entry is “inactive”. For the same compound, the outcome in assay [7] was inactive. In assay [14], the Potency is 73.9 µM (active) and inactive and 79.6 µM (active).

As for `NC(=O)c1cccnc1`, the Potency result in [1], in [2], in assay [3], in assay [4], in assay [5] and in [6] was “inactive” throughout. The Potency result in [8], in assay [9], in assay [10], in [11], in [12] and in assay [19] was “inactive” in each case. In addition, the Potency entry in assay [20] and in assay [13] was “inactive” in each case. For the same compound, the call in [7] and in assay [16] was inactive. Besides, the max activation in [15] was -0.433% (inactive). Further, the Potency in assay [14] is 49.3 µM (active) and inactive.

Consider `CCCCCCCCCCCCCCCC[N+](C)(C)Cc1ccccc1`, for which the Potency result in assay [1], in assay [2], in assay [17], in assay [18], in assay [11] and in assay [19] was “inactive” in each case. Also, the Potency result in assay [20] is “inactive”. For the same compound, the Potency is 24.8 µM (active) in [3]; 10 µM (active) and 12.4 µM (active) and 6.68 µM (active) in assay [4]; 56.7 µM (active) and 49.8 µM (active) in assay [5]; 45 µM (active) and 39.6 µM (active) and 19 µM (active) in assay [6]; 70.8 µM (active) and inactive in [9]; 62.2 µM (active) in [12]. The Potency in assay [13] was 923 nM (active) and 406 nM (active) and 389 nM (active); in assay [14], 32.7 µM (active) and 51.2 µM (active) and 27.5 µM (active). Besides, the compound was classed as inactive in assay [7] and in assay [16]. Further, the max activation in [15] is -17.4% (inactive).
